Here are results for 13 molecules from PubChem BioAssay (NCI).

Compounds without any hit were thinned out: in the full panel of roughly 83,000, 20% have a hit.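 Plates (96-well) were seeded with cells, treated with compound at one concentration, and incubated for 48 hours before percent growth was determined.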 A number with no mark means an inactive call. Activity calls are given as the source filed them. Rule for the calls: active = growth percent below 10; inactive = the rest.

Test systems include NCI-H23 lung; NCI-H226 lung; HOP-62 NSCLC; NCI-H460 lung; HOP-92 NSCLC; NCI-H522 lung; A549/ATCC NSCLC; 786-0 renal; COLO 205 colon.
Common to all, as to test: NCI-60 one-dose screen, 48 h (100 = growth as untreated, 0 = no growth, -100 = all killed)
Common to all, as to details: 10 µM

Consider `S=C(SSC(=S)N(c1ccccc1)c1ccccc1)N(c1ccccc1)c1ccccc1`, for which the growth is 100% with NCI-H23 lung; 99.2% with NCI-H226 lung; 97.6% in the assay on HOP-62 NSCLC; 106% in the assay with NCI-H460 lung; 86.2% with HOP-92 NSCLC; 81.1% in the assay with NCI-H522 lung. Also, the values for the growth with A549/ATCC NSCLC, with 786-0 renal and with COLO 205 colon were 82%, 105% and 132%, respectively.
For `O=C(CCn1cnc2c(cc(-c3ccccc3)n2-c2ccccc2)c1=O)Nc1ccc(F)cc1`, the growth with NCI-H23 lung was 76.1%; in the assay with NCI-H226 lung, 106%; in the assay with HOP-62 NSCLC it was 13%; in the assay on NCI-H460 lung, 80.4%; in the assay with HOP-92 NSCLC, 34.2%; with NCI-H522 lung it was 55%. The values for the growth in the assay with A549/ATCC NSCLC, in the assay on 786-0 renal and in the assay with COLO 205 colon were 70.9%, 62.7% and 103%, respectively.
In the case of `COc1cc(-c2nn(-c3cccc(NC(=O)NCCNC(=O)c4ccccc4)c3)cc2-c2ccncc2)ccc1Cl`, the growth with NCI-H23 lung was 19.7%; in the assay on NCI-H226 lung it was 9.31% (active); in the assay on HOP-62 NSCLC it was 26.4%; in the assay with NCI-H460 lung, 13.5%; with HOP-92 NSCLC it was -0.717% (active); with NCI-H522 lung it was 0.745% (active). For the same molecule, the growth with A549/ATCC NSCLC is 24.2%; with 786-0 renal, -50.6% (active); with COLO 205 colon it was 2.08% (active).
For `O=C1/C(=C/c2ccc3c(c2)OCO3)SC(=S)N1C1c2ccccc2Oc2ccccc21`, the growth with NCI-H23 lung was 89.8%; in the assay with NCI-H226 lung, 97.9%; in the assay with HOP-62 NSCLC, 98.3%; with NCI-H460 lung, 107%; in the assay on HOP-92 NSCLC, 90.7%; in the assay with NCI-H522 lung, 95.8%. Further, the growth with A549/ATCC NSCLC was 109%; in the assay with 786-0 renal it was 97.6%; in the assay with COLO 205 colon, 99.7%.
For the molecule `CC(C)(C)OC(=O)CN1CCc2c(sc3ncnc(N/N=C/c4cccc5ccccc45)c23)C1`, the growth in the assay with NCI-H23 lung is 40.6%; in the assay with NCI-H226 lung, 53.1%; with HOP-62 NSCLC, 45.5%; in the assay on NCI-H460 lung, 20.9%; in the assay on HOP-92 NSCLC, 54.9%; in the assay on NCI-H522 lung it was 32.8%. In addition, the results for the growth with A549/ATCC NSCLC, with 786-0 renal and in the assay on COLO 205 colon were 43.7%, 44.1% and 18.4%, respectively.
For `COc1cc2c(cc1NC(=O)C(Cl)Cl)-c1ccc(NC(=O)C(Cl)Cl)cc1C2`, the growth in the assay on NCI-H23 lung was 48.6%; in the assay with NCI-H226 lung it was 19.3%; in the assay with HOP-62 NSCLC, -58.3% (active); in the assay with NCI-H460 lung, -51.6% (active); in the assay with HOP-92 NSCLC, 40.2%; with NCI-H522 lung, 82.5%. Moreover, the growth in the assay on A549/ATCC NSCLC is -4.92% (active); with 786-0 renal, 48.4%; in the assay on COLO 205 colon it was -86.5% (active).
In the case of `S=c1cnc2ccccc2[nH]1`, the growth was 98.4% in the assay on NCI-H23 lung; 107% in the assay with NCI-H226 lung; 93.3% in the assay on HOP-62 NSCLC; 96.3% in the assay on NCI-H460 lung; 79.4% in the assay with HOP-92 NSCLC; 95.5% with NCI-H522 lung. For the same molecule, the growth is 93.5% in the assay on A549/ATCC NSCLC, 98.9% in the assay on 786-0 renal and 95% with COLO 205 colon.
As to `CC(=O)Nc1ccc2c(c1)C(=O)c1cccc(C(=O)O)c1-2`, the growth was 104% in the assay on NCI-H23 lung; 95.5% with NCI-H226 lung; 98.9% in the assay on HOP-62 NSCLC; 98.1% in the assay with NCI-H460 lung; 96.6% with HOP-92 NSCLC; 108% in the assay on NCI-H522 lung. Also, the growth with A549/ATCC NSCLC was 97.6%; with 786-0 renal, 105%; with COLO 205 colon, 114%.
As to `CC(CN(C)C)Oc1ccccc1NC1=C(Cl)C(=O)C(Nc2ccccc2OC(C)CN(C)C)=C(Cl)C1=O` (configuration not stated), the growth in the assay with NCI-H23 lung was -70.7% (active); with NCI-H226 lung it was -94.4% (active); in the assay with HOP-62 NSCLC it was -97.6% (active); in the assay with NCI-H460 lung, -4.55% (active); in the assay with HOP-92 NSCLC it was -60.7% (active); in the assay with NCI-H522 lung it was -73.4% (active). The growth in the assay on A549/ATCC NSCLC was 1.98% (active); with 786-0 renal, -71.5% (active); with COLO 205 colon, -67.3% (active).
With `Cc1c(O)c(=O)ccn1C1CCC(CC2CCC(n3ccc(=O)c(O)c3C)CC2)CC1` (configuration not stated), the growth in the assay on NCI-H23 lung is 39.5%; with NCI-H226 lung it was 42.1%; in the assay on HOP-62 NSCLC it was 36.2%; in the assay on NCI-H460 lung, 12.5%; in the assay on HOP-92 NSCLC, 51.8%; in the assay with NCI-H522 lung, 31.3%. In addition, the growth in the assay on A549/ATCC NSCLC was 46.4%; in the assay on 786-0 renal, 46.5%; in the assay with COLO 205 colon it was 23.5%.
As to `O=C1/C=C/[C@@H](O)[C@@H]2C[C@@H](O)C[C@H]2/C=C/CCC[C@@H](C(F)(F)F)O1`, the growth with NCI-H23 lung was 81.4%; in the assay with NCI-H226 lung it was 59.9%; with HOP-62 NSCLC, 99.3%; with NCI-H460 lung, 104%; with HOP-92 NSCLC, 99.4%; in the assay on NCI-H522 lung it was 88%. The growth in the assay on A549/ATCC NSCLC is 99.3%; in the assay on 786-0 renal, 92.6%; in the assay with COLO 205 colon, 22%.
As to `Cc1ccc(S(=O)(=O)N(C)CCCCCC(=O)O)cc1`, the growth in the assay on NCI-H23 lung was 99.1%; in the assay on NCI-H226 lung, 99.7%; with HOP-62 NSCLC, 92.3%; in the assay with NCI-H460 lung, 107%; in the assay on HOP-92 NSCLC, 110%; in the assay with NCI-H522 lung it was 90%. For the same molecule, the growth with A549/ATCC NSCLC is 95%; with 786-0 renal, 95.3%; in the assay with COLO 205 colon it was 107%.
With `CCCCN(CCCC)C(=O)[C@H](CC)[C@@H]1CC[C@@H](C)[C@@H]([C@H](C)[C@@H](O)[C@@H](C)C(=O)[C@H](CC)C2O[C@]3(C=C[C@@H](O)[C@]4(CC[C@@](C)([C@H]5CC[C@](O)(CC)[C@H](C)O5)O4)O3)[C@H](C)C[C@@H]2C)O1` (some centres not stated), the growth with NCI-H23 lung was -11.8% (active); in the assay on NCI-H226 lung, -2.42% (active); with HOP-62 NSCLC, 7.81% (active); in the assay on NCI-H460 lung it was -4.44% (active); in the assay on HOP-92 NSCLC it was -25.6% (active); with NCI-H522 lung, -18.4% (active). The growth in the assay on A549/ATCC NSCLC is 9.11% (active); with 786-0 renal, 17.4%; in the assay on COLO 205 colon, -77.6% (active).
